Results filed as inconclusive are left out. Calls of active or inactive are those of the source. Rule for the calls: active = hit-call score of the fitted dose curve at least 0.9, where 1 is the maximum; inconclusive = response in the unintended direction; inactive = score below 0.9.
Target: Hepatocyte nuclear factor 4-alpha (Homo sapiens) (UniProt P41235)
Test: ATG_HNF4a_TRANS: Attagene TRANS-FACTORIAL HepG2 Assay for human Hepatocyte Nuclear Factor 4 alpha (HNF4a) (AID 2282982)
Conditions: HepG2 HNF4a transactivation reporter, mRNA readout
Protocol: ATG_TRANS is a cell-based, multiplexed-readout assay that uses HepG2, a human liver cell line, with measurements taken at 24 hours after chemical dosing in a 24-well plate.ATG_HNF4a_TRANS is one of 30 assay component(s) measured or calculated from the ATG_TRANS assay. It is designed to make measurements of mRNA induction, a form of inducible reporter, as detected with fluorescence intensity signals by Reverse transcription polymerase chain reaction (RT-PCR) and Capillary electrophoresis technology.Data from the assay component ATG_HNF4a_TRANS was analyzed into 1 assay endpoint. This assay endpoint, ATG_HNF4a_TRANS, was analyzed in the positive analysis fitting direction relative to DMSO as the negative control and baseline of activity. Using a type of inducible reporter, measures of mRNA for gain-of-signal activity can be used to understand the reporter gene at the transcription factor-level as they relate to the gene HNF4A. Furthermore, this assay endpoint can be referred to as a primary readout, because this assay has produced multiple assay endpoints where this one serves a reporter gene function. To generalize the intended target to other relatable targets, this assay endpoint is annotated to the nuclear receptor intended target family, where the subfamily is orphan.
Human liver HepG2 cells are transiently transfected with multiple reporter transcription units (MRTUs) in 6-well plates using FuGene 6 reagent (Roche; 3 ml FuGene/1 mg DNA). The MRTU constructs are regulated by a cis-regulating element (promoter). […] A major difference between the CIS and TRANS system is that in CIS activities of endogenous TFs are measured, whereas the TRANS assay evaluates changes in activities of exogenous, chimeric NR-Gal4 proteins. […] At the end of 24 hour incubation, total RNA was isolated using TriZol reagent (Invitrogen). The isolated RNA is then reverse-transcribed using oligo(dT) primer and Mo-MLV reverse transcriptase (Invitrogen) with DNAse I (Ambion) treatment for 30 min. The one-tenth of the produced cDNA was amplified by PCR using Taq DNA polymerase (Invitrogen) and two reporter sequence-specific primers. The PCR products were fluorescently labeled by primer extension with 6-arboxyfluorescein (6-FAM) 5'-labeled reporter sequence-specific primer (2 min at 95 C, 20 s at 68 C and 10 min at 72 C) and these products were digested with 5U of HpaI (New England Biolabs) for 2h at 37 C. The fragments were purified using Qiaquick PCR columns (Qiagen), analyzed on an ABI 3130xL genetic analyzer (Applied Biosystems) with peak positions identified by using a set of X-rhodamine (ROX)-labeled MapMarker1000 molecular weight standards (BioVentures). The raw capillary electrophoresis data was processed using Attagraph software (Attagene).

Chain of Hepatocyte nuclear factor 4-alpha (Homo sapiens) (P41235 whole entry, looked up): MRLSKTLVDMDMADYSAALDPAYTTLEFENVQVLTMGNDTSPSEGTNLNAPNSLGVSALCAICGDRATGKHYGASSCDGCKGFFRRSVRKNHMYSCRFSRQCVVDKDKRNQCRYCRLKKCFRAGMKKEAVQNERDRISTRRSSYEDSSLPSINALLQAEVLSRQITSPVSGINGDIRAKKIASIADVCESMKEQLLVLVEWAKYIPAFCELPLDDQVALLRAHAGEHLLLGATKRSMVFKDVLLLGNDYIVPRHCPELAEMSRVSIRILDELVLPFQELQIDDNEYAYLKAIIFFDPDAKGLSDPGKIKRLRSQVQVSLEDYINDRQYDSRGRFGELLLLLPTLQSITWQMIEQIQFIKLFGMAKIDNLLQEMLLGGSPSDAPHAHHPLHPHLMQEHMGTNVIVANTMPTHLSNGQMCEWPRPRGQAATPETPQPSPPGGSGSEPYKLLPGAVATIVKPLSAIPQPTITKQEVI

| Structure (SMILES) | outcome |
| --- | --- |
| O=[N+]([O-])c1cc(C(F)(F)F)c(Cl)c([N+](=O)[O-])c1Nc1ncc(C(F)(F)F)cc1Cl | inactive |
| CC[C@H](C)[C@H]1O[C@]2(C=C[C@@H]1C)C[C@@H]1C[C@@H](C/C=C(\C)[C@@H](O[C@H]3C[C@H](OC)[C@@H](O[C@H]4C[C@H](OC)[C@@H](NC)[C@H](C)O4)[C@H](C)O3)[C@@H](C)/C=C/C=C3\CO[C@@H]4[C@H](O)C(C)=C[C@@H](C(=O)O1)[C@]34O)O2 | inactive |
| C#CCC1=C(C)C(OC(=O)C2C(C=C(C)C)C2(C)C)CC1=O (stereo not given) | inactive |
| CCOP(=S)(OCC)SCCSCC | inactive |
| CC(COc1ccc(Oc2ccccc2)cc1)Oc1ccccn1 (stereo not given) | inactive |
| CCCCOC(=O)c1ccccc1C(=O)O | inactive |
| CCOP(=O)(SC(C)CC)N1CCSC1=O (stereo not given) | inactive |
| COP(=O)(NC(C)=O)SC (stereo not given) | inactive |
| CC(=NC#N)N(C)Cc1ccc(Cl)nc1 | inactive |
| CCC(=NOC/C=C/Cl)C1=C(O)CC(C2CCOCC2)CC1=O (stereo not given) | inactive |
| CCNc1nc(Cl)nc(NC(C)(C)C#N)n1 | inactive |
| CCCOCC(=Nc1ccc(Cl)cc1C(F)(F)F)n1ccnc1 | inactive |
| CC1=NNC(=O)N(/N=C/c2cccnc2)C1 | inactive |
| COP(=O)(OC)C(O)C(Cl)(Cl)Cl (stereo not given) | inactive |
| CCCOc1nn(C(=O)NS(=O)(=O)c2ccccc2C(=O)OC)c(=O)n1C | inactive |
| O=c1ccc(=O)[nH][nH]1 | inactive |
| CCc1cccc(CC)c1N(COC)C(=O)CCl | inactive |
| N#CSCSC#N | inactive |
| CSc1nnc(C(C)(C)C)c(=O)n1N | inactive |
| Nc1c(Cl)cc([N+](=O)[O-])cc1Cl | inactive |

| Structure (SMILES) | outcome |
| --- | --- |
| CCC(=O)Nc1ccc(Cl)c(Cl)c1 | inactive |
| CN1COCN(Cc2cnc(Cl)s2)C1=N[N+](=O)[O-] | inactive |
| Cc1cc(C2CC2)nc(Nc2ccccc2)n1 | inactive |
| CON=C(C(=O)OC)c1ccccc1CON=C(C)c1cccc(C(F)(F)F)c1 | inactive |
| CCOP(=S)(OCC)Oc1ccc([N+](=O)[O-])cc1 | inactive |
| S=C1NCCN1 | inactive |
| CSC1=N[C@@](C)(c2ccccc2)C(=O)N1Nc1ccccc1 | inactive |
| CCOP(=S)(OCC)OC(Cl)C(Cl)(Cl)Cl (stereo not given) | inactive |
| C=C(C)[C@H]1Cc2c(ccc3c2O[C@@H]2COc4cc(OC)c(OC)cc4[C@@H]2C3=O)O1 | inactive |
| Cc1nn(-c2cc(NS(C)(=O)=O)c(Cl)cc2Cl)c(=O)n1C(F)F | inactive |
| CC1(C(=O)Nc2ccc(O)c(Cl)c2Cl)CCCCC1 | inactive |
| C[N+]1(C)CCCCC1 | inactive |
| C[Si](Cn1cncn1)(c1ccc(F)cc1)c1ccc(F)cc1 | inactive |
| CC(C)N(C(=O)SCC(Cl)=C(Cl)Cl)C(C)C | inactive |
| CN(C)[C@@H]1C(=O)C(C(N)=O)=C(O)[C@@]2(O)C(=O)C3=C(O)c4c(O)cccc4[C@@](C)(O)[C@H]3[C@H](O)[C@@H]12 | inactive |
| CCOP(=S)(Oc1cnc(C(C)(C)C)nc1)OC(C)C (stereo not given) | inactive |
| CC(C)[C@H](C(=O)O[C@H](C#N)c1cccc(Oc2ccccc2)c1)c1ccc(Cl)cc1 | inactive |
| COc1ccc(C(=CC(=O)N2CCOCC2)c2ccc(Cl)cc2)cc1OC | inactive |
| CNC(=O)ON=C(SC)C(=O)N(C)C | inactive |
| CCOC(=O)COc1cc(-c2nn(C)c(OC(F)F)c2Cl)c(F)cc1Cl | inactive |

Reference: PubChem BioAssay (EPA / NIEHS)
